Test results: PubChem BioAssay (NCI)
The panel holds about 79,000 compounds, 15% with a hit somewhere; the sample as a whole holds those more often. Unmarked numbers belong to inactive results. Activity calls are given as the source filed them. No stated cut-off is given here; in the data, active means growth inhibition above about 70%; inactive means the rest.

Key:
[1] = NCI Yeast Anticancer Drug Screen. Data for the rad50 strain (AID 155);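 further: 0% = growth of vehicle-only cultures of the same strain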; settings: S. cerevisiae rad50 strain growth inhibition, active compounds read high
Summary of the method: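 Relative growth inhibition (compound vs vehicle) was measured in yeast with a defined repair-gene alteration.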

[2] = NCI Yeast Anticancer Drug Screen. Data for the mec2-1 strain (AID 157); settings: S. cerevisiae mec2-1 strain, active compounds read high
Summary of the method: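 mec2-1 yeast strain, carrying an alteration in DNA damage repair or cell cycle control, was exposed to compounds; growth inhibition was measured relative to vehicle-treated controls.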

[3] = NCI Yeast Anticancer Drug Screen. Data for the sgs1 mgt1 strain (AID 161);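 further: 0% = growth of cultures given vehicle only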; settings: S. cerevisiae sgs1 mgt1 strain, active compounds read high
Summary of the method: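 Yeast cells carrying a defined DNA-repair defect were exposed to test compounds. Growth inhibition was measured relative to vehicle-treated controls.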

[4] = NCI Yeast Anticancer Drug Screen. Data for the cln2 rad14 strain (AID 165);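 further: 0% = growth equal to vehicle treated cultures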; settings: S. cerevisiae cln2 rad14 strain, active compounds read high
Summary of the method: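 Yeast carrying cln2 and rad14 alterations (cell cycle control and DNA damage repair) were exposed to compounds. Growth inhibition was measured against vehicle-treated controls.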

[5] = NCI Yeast Anticancer Drug Screen. Data for the bub3 strain (AID 167); settings: S. cerevisiae bub3 mutant strain, active compounds read high
Summary of the method: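 Screening used yeast with an engineered genetic alteration affecting cell cycle control. Compound-exposed cultures were compared with vehicle cultures, and reduced growth was taken as inhibition.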

[6] = NCI Yeast Anticancer Drug Screen. Data for the mlh1 rad18 strain (AID 175); settings: S. cerevisiae mlh1 rad18 strain growth inhibition, active compounds read high
Summary of the method: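 Growth inhibition of the yeast strain was measured after compound exposure and expressed relative to vehicle-treated controls. The strain carries defined defects in DNA damage repair.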

[7] = at 5.0 µM (retest, dose inferred, filed as 0.5)
[8] = at 50.0 µM (retest, dose inferred, filed as 5.0)

Row | SMILES | growth inhibition [1, 7] [%] | growth inhibition [1, 8] | growth inhibition ([1]; at 50.0 µM) | growth inhibition [2, 7] [%] | growth inhibition [2, 8] | growth inhibition ([2]; at 50.0 µM) | growth inhibition [3, 7] [%] | growth inhibition [3, 8] | growth inhibition ([3]; at 50.0 µM) | growth inhibition [4, 7] [%] | growth inhibition [4, 8] | growth inhibition ([4]; at 50.0 µM) | growth inhibition [5, 7] [%] | growth inhibition [5, 8] | growth inhibition ([5]; at 50.0 µM) | growth inhibition [6, 7] [%] | growth inhibition [6, 8] | growth inhibition ([6]; at 50.0 µM)
1 | Cc1ccc(NC(=O)CSC(N)=O)cc1 | 4 | 92% (active) | 97.5% (active) | 4 | 96% (active) | 98.5% (active) | 3 | 94% (active) | 99.1% (active) | 2 | 94% (active) | 97.5% (active) | 4 | 96% (active) | 97.8% (active) | 2 | 94% (active) | 97.7% (active)
2 | CCOC(=O)C(CCc1ccccc1[N+](=O)[O-])C(C)=O (stereo not given) | 4 | 61% | 78.9% (active) | 2 | 11% | 27.6% | -3 | 42% | 66.8% | -1 | 8% | -8.55% | -3 | 8% | 54% | -20 | 45% | 69.7%
3 | CNC(Cc1ccccc1)c1ccc(OC)c2ccccc12 (stereo not given) | 3 | 9% | 18.2% | 6 | -16% | 10.2% | -3 | -10% | 14.8% | -1 | 11% | 7.7% | 27 | 25% | 51.7% | -2 | 40% | 21.6%
4 | COC(=O)c1cc(=O)n(-c2ccccc2OC)c(SC)n1 | 2 | 83% (active) | 89.5% (active) | -1 | 73% (active) | 89% (active) | 8 | 87% (active) | 92.5% (active) | -8 | 67% | 49.4% | -5 | 58% | 94.8% (active) | -2 | 79% (active) | 98.1% (active)
5 | CCN(CC)CCOc1ccc(-c2nc3cc(Cl)ccc3s2)cc1 | 29 | 88% (active) | 75% (active) | 54 | 86% (active) | 35.8% | 23 | 91% (active) | 91% (active) | 31 | 84% (active) | 48% | 61 | 90% (active) | 85.7% (active) | 39 | 82% (active) | 83.3% (active)
6 | COC1C=COC2(C)Oc3c(C)c(O)c4c(O)c(c(C5SCCS5)c(O)c4c3C2=O)NC(=O)/C(C)=C\C=CC(C)C(O)C(C)C(O)C(C)C(OC(C)=O)C1C (stereo not given) | -3 | 96% (active) | 94.7% (active) | 1 | 97% (active) | 96.9% (active) | -5 | 34% | 41.5% | 14 | 97% (active) | 95% (active) | 2 | 99% (active) | 95.8% (active) | 4 | 97% (active) | 95.4% (active)
7 | CC1=C(C(=O)Nc2cc(O)ccc2O)C(c2cccc([N+](=O)[O-])c2)C(C(=O)Nc2cc(O)ccc2O)=C(C)N1 | -8 | 20% | 32.3% | -23 | 6% | 25.9% | -14 | 15% | 35.9% | -5 | 12% | 46.8% | -7 | 0% | 2.35% | -9 | 20% | 36.5%
8 | CCCCCC=C(c1cc(Br)cc(C(=O)O)c1O)c1cc(Br)cc(C(=O)O)c1O | 2 | 91% (active) | 89.2% (active) | 0 | 95% (active) | 85.8% (active) | 0 | 95% (active) | 82.8% (active) | 2 | 94% (active) | 67.1% | 0 | 94% (active) | 69% | 4 | 94% (active) | 88.9% (active)
9 | Nc1ccc(-c2nc3ccccc3s2)cc1Br | 33 | 74% (active) | 8% | 24 | 77% (active) | 18.8% | 31 | 97% (active) | 21.1% | 27 | 63% | 10.8% | 28 | 96% (active) | 52% | 34 | 88% (active) | 55.9%
10 | Cc1cccc(C)c1N1C(=O)C(=O)C(c2nc3ccccc3s2)/C(=N/NC(=O)c2ccccc2O)C1=O (stereo not given) | 26 | 26% | 71.9% (active) | 16 | 16% | 56.2% | 26 | 26% | 48.9% | 21 | 21% | 69.5% | 19 | 19% | 66% | 34 | 34% | 48.5%
